Results reported in PMC11006913.
Where a chain is given by its changes, count along the chain named.

The sequences below were run against T1, SIX6 (Homo sapiens, UniProt O95475 114-200, H141N) (assay: PBM; 200 nM protein, PBS). Conditions: dsDNA, one strand shown.
T1 sequence: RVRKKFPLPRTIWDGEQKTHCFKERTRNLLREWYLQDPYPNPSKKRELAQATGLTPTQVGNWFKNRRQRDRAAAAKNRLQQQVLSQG

Question: Which binding signal does the source give for AACGATAC here?
Answer: 11.1 upbm affinity estimate (log intensity, higher = more binding, comparable within an allelic series)

Question: GCGATACC was tested. Which binding signal did it give?
Answer: 11 upbm affinity estimate (log intensity, higher = more binding, comparable within an allelic series)

Question: With CGATACAC as the sequence, how does the binding signal read?
Answer: 11.1 upbm affinity estimate (log intensity, higher = more binding, comparable within an allelic series)

Question: For CTGATACA, which binding signal is on record?
Answer: 11 upbm affinity estimate (log intensity, higher = more binding, comparable within an allelic series)

Question: For CATAACAC, which binding signal is on record?
Answer: 10 upbm affinity estimate (log intensity, higher = more binding, comparable within an allelic series)

Question: With CATATCAC as the sequence, how does the binding signal read?
Answer: 11.1 upbm affinity estimate (log intensity, higher = more binding, comparable within an allelic series)

The sequences below were run against T2, SIX6 (Homo sapiens, UniProt O95475 114-200, T165P) (assay: PBM; 200 nM protein, PBS). Conditions: dsDNA, one strand shown.
T2 sequence: T1 sequence with N28H, T52P

Question: How did the binding signal turn out when GGATCCCC was run?
Answer: 9.23 upbm affinity estimate (log intensity, higher = more binding, comparable within an allelic series)

Question: Which binding signal does the source give for GGGATCCA here?
Answer: 9.27 upbm affinity estimate (log intensity, higher = more binding, comparable within an allelic series)

Question: How did the binding signal turn out when GGATCGGA was run?
Answer: 9.23 upbm affinity estimate (log intensity, higher = more binding, comparable within an allelic series)

Question: For GGGATACC, which binding signal is on record?
Answer: 9.29 upbm affinity estimate (log intensity, higher = more binding, comparable within an allelic series)

Question: With CCGGATCA as the sequence, how does the binding signal read?
Answer: 9.33 upbm affinity estimate (log intensity, higher = more binding, comparable within an allelic series)

Question: With ACTACAAT as the sequence, how does the binding signal read?
Answer: 10.1 upbm affinity estimate (log intensity, higher = more binding, comparable within an allelic series)

Question: CCGGTATC was tested. Which binding signal did it give?
Answer: 9.21 upbm affinity estimate (log intensity, higher = more binding, comparable within an allelic series)

Question: For CGATACGC, which binding signal is on record?
Answer: 9.24 upbm affinity estimate (log intensity, higher = more binding, comparable within an allelic series)

Question: Which binding signal does the source give for GCGATCCC here?
Answer: 9.24 upbm affinity estimate (log intensity, higher = more binding, comparable within an allelic series)

Question: For ACCGATCG, which binding signal is on record?
Answer: 9.18 upbm affinity estimate (log intensity, higher = more binding, comparable within an allelic series)

Question: With GATATGGC as the sequence, how does the binding signal read?
Answer: 9.27 upbm affinity estimate (log intensity, higher = more binding, comparable within an allelic series)

Question: Which binding signal does the source give for GCCGATAC here?
Answer: 9.22 upbm affinity estimate (log intensity, higher = more binding, comparable within an allelic series)

Question: How did the binding signal turn out when GCGATACC was run?
Answer: 9.27 upbm affinity estimate (log intensity, higher = more binding, comparable within an allelic series)

Question: For CTGGATCC, which binding signal is on record?
Answer: 9.18 upbm affinity estimate (log intensity, higher = more binding, comparable within an allelic series)

Question: How did the binding signal turn out when GCTATCAC was run?
Answer: 9.24 upbm affinity estimate (log intensity, higher = more binding, comparable within an allelic series)

Question: With GATACGCC as the sequence, how does the binding signal read?
Answer: 9.27 upbm affinity estimate (log intensity, higher = more binding, comparable within an allelic series)

Question: How did the binding signal turn out when CCGATCCG was run?
Answer: 9.19 upbm affinity estimate (log intensity, higher = more binding, comparable within an allelic series)

Question: For CCCCTATC, which binding signal is on record?
Answer: 9.29 upbm affinity estimate (log intensity, higher = more binding, comparable within an allelic series)

Question: CGTGATCC was tested. Which binding signal did it give?
Answer: 9.16 upbm affinity estimate (log intensity, higher = more binding, comparable within an allelic series)

Question: How did the binding signal turn out when CCGATACG was run?
Answer: 9.12 upbm affinity estimate (log intensity, higher = more binding, comparable within an allelic series)

Question: AAGGATCC was tested. Which binding signal did it give?
Answer: 9.15 upbm affinity estimate (log intensity, higher = more binding, comparable within an allelic series)

Question: Which binding signal does the source give for GAGGGATC here?
Answer: 9.26 upbm affinity estimate (log intensity, higher = more binding, comparable within an allelic series)

Question: Which binding signal does the source give for CAGGGATC here?
Answer: 9.11 upbm affinity estimate (log intensity, higher = more binding, comparable within an allelic series)

Question: For CCTGGATC, which binding signal is on record?
Answer: 9.18 upbm affinity estimate (log intensity, higher = more binding, comparable within an allelic series)

Question: For GGGGATCA, which binding signal is on record?
Answer: 9.12 upbm affinity estimate (log intensity, higher = more binding, comparable within an allelic series)

Question: For GCGGATCC, which binding signal is on record?
Answer: 9.05 upbm affinity estimate (log intensity, higher = more binding, comparable within an allelic series)

Question: For CGGATCGC, which binding signal is on record?
Answer: 9.17 upbm affinity estimate (log intensity, higher = more binding, comparable within an allelic series)

Question: With ACCGGATC as the sequence, how does the binding signal read?
Answer: 9.31 upbm affinity estimate (log intensity, higher = more binding, comparable within an allelic series)

Question: For CGATCCGC, which binding signal is on record?
Answer: 9.21 upbm affinity estimate (log intensity, higher = more binding, comparable within an allelic series)

Question: With CAGGATCA as the sequence, how does the binding signal read?
Answer: 9.29 upbm affinity estimate (log intensity, higher = more binding, comparable within an allelic series)

Question: With GACGATCC as the sequence, how does the binding signal read?
Answer: 9.26 upbm affinity estimate (log intensity, higher = more binding, comparable within an allelic series)

Question: Which binding signal does the source give for GGATCCAC here?
Answer: 9.18 upbm affinity estimate (log intensity, higher = more binding, comparable within an allelic series)

Question: How did the binding signal turn out when GGATCCGA was run?
Answer: 9.08 upbm affinity estimate (log intensity, higher = more binding, comparable within an allelic series)

These sequences were tested against T3, SIX6 (Homo sapiens, UniProt O95475 114-200, T165G) (assay: PBM; 200 nM protein, PBS). Conditions: dsDNA, one strand shown.
T3 sequence: T1 sequence with N28H, T52G

Question: For AACGATAC, which binding signal is on record?
Answer: 11.2 upbm affinity estimate (log intensity, higher = more binding, comparable within an allelic series)

Question: For CATAACAC, which binding signal is on record?
Answer: 10.3 upbm affinity estimate (log intensity, higher = more binding, comparable within an allelic series)

Question: Which binding signal does the source give for CATATCAC here?
Answer: 11.1 upbm affinity estimate (log intensity, higher = more binding, comparable within an allelic series)

The sequences below were run against T4, SIX6 (Homo sapiens, UniProt O95475 114-200, T139Q) (assay: PBM; 200 nM protein, PBS). Conditions: dsDNA, one strand shown.
T4 sequence: T1 sequence with T26Q, N28H

Question: How did the binding signal turn out when AACGATAC was run?
Answer: 11.2 upbm affinity estimate (log intensity, higher = more binding, comparable within an allelic series)

Question: For GCGATACC, which binding signal is on record?
Answer: 11.1 upbm affinity estimate (log intensity, higher = more binding, comparable within an allelic series)

Question: How did the binding signal turn out when CGATACAC was run?
Answer: 11.2 upbm affinity estimate (log intensity, higher = more binding, comparable within an allelic series)

Question: Which binding signal does the source give for CATAACAC here?
Answer: 10.4 upbm affinity estimate (log intensity, higher = more binding, comparable within an allelic series)

Each sequence was assayed against T5, SIX6 (Homo sapiens, UniProt O95475 114-200, T165A) (assay: PBM; 200 nM protein, PBS). Conditions: dsDNA, one strand shown.
T5 sequence: T1 sequence with N28H, T52A

Question: How did the binding signal turn out when AACGATAC was run?
Answer: 11 upbm affinity estimate (log intensity, higher = more binding, comparable within an allelic series)

Question: CGATACAC was tested. Which binding signal did it give?
Answer: 11 upbm affinity estimate (log intensity, higher = more binding, comparable within an allelic series)

Question: CTGATACA was tested. Which binding signal did it give?
Answer: 11 upbm affinity estimate (log intensity, higher = more binding, comparable within an allelic series)

Question: CATAACAC was tested. Which binding signal did it give?
Answer: 10.1 upbm affinity estimate (log intensity, higher = more binding, comparable within an allelic series)

Question: How did the binding signal turn out when CATATCAC was run?
Answer: 11 upbm affinity estimate (log intensity, higher = more binding, comparable within an allelic series)
